# High-throughput results deposited in PubChem BioAssay by several laboratories.
# 3CLpro inhibitor: SARS-CoV 3CLpro protease inhibitors, primary screen, biochemical, quenched FRET. inhibition, % at 6 µM. 0.14% of 290,000 active. AID 1706, 2009. recombinant SARS-CoV 3CLpro, quenched FRET peptide cleavage; in the data active = inhibition above about 12%
# FadD28 binding: inhibitors of FadD28 bisubstrate probe binding, primary screen, biochemical, fluorescence polarization, single point; Mycobacterium tuberculosis FadD28 fatty-acid-AMP ligase; 0.22% of 360,000 active; inhibition, % at 12.5 µM; in the data active = inhibition above about 8.5%, passing the limit was not always enough
# GDH-TPI counter-1: GDH-TPI coupling enzyme inhibitors, primary screen, artefact control for M. tuberculosis FBA inhibitor project, biochemical, absorbance, full deck; GDH-TPI coupled enzyme counterscreen, NADH absorbance; inhibition, % at 4.8 µM; 1.2% of 360,000 active; AID 588335, 2011; in the data active = inhibition above about 30%;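 note: 0% = DMSO wells and 100% = wells lacking the enzyme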
# Mtb BioA inh: M. tuberculosis BioA enzyme inhibitors, primary screen, biochemical, plate reader, single point, HTS. 7,8-diaminopelargonic acid synthase BioA (Mycobacterium tuberculosis). purified M. tuberculosis BioA enzyme. inhibition, % at 9.99 µM. 0.096% of 360,000 active. AID 602481, 2012; in the data active = inhibition above about 40%
# Mtb FBA inh: Mtb FBA enzyme inhibitors, primary screen, biochemical, fluorescence, strain H37Rv; Fructose-bisphosphate aldolase (Mycobacterium tuberculosis (strain ATCC 25618 / H37Rv)), …; purified M. tuberculosis FBA, fluorescence read-out; inhibition, % at 1 µM; 2.3% of 360,000 active; AID 588726, 2011;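 note: 0% = vehicle and 100% = reference inhibitor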
# Target sequence (P9WQA3 whole entry, looked up): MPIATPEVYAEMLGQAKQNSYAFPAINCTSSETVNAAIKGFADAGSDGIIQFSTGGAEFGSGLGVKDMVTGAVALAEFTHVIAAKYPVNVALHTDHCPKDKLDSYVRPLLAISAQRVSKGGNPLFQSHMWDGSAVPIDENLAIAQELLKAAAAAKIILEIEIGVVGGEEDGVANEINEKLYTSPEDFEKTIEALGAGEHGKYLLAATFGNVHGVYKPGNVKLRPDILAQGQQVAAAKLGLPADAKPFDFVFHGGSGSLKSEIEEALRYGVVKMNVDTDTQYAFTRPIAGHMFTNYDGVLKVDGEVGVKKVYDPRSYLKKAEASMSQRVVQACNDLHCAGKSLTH
# Mtb FBA confirm: M. tuberculosis aldolase blockers, biochemical, fluorescence, strain H37Rv, confirmation; shares compounds with Mtb FBA inh; purified M. tuberculosis FBA, fluorescence read-out; inhibition, % at 1 µM; 78% of 5,600 active; AID 651616, 2012;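 note: 0% = vehicle wells and 100% = reference inhibitor wells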
# GDH-TPI counter-2: GDH-TPI coupling enzyme inhibitors, artefact control for M. tuberculosis FBA inhibitor project, biochemical, fluorescence, high throughput | 81% of 5,600 active | GDH-TPI coupled enzyme counterscreen | inhibition, % at 1 µM | shares compounds with Mtb FBA inh; in the data active = inhibition above about 10%
# The depositor's hits bear a star; . = no result given; + = active, no number. An excerpt weighted towards active compounds, which were near 3.1% of everything screened. Cut-off read from the data, not from the text of the source, unless noted: active = inhibition above about 27%; inactive = the rest.
SMILES,3CLpro inhibitor,FadD28 binding,GDH-TPI counter-1,Mtb BioA inh,Mtb FBA inh,Mtb FBA confirm,GDH-TPI counter-2
CCN(CC(=O)Nc1c(F)cccc1F)C(=O)CCc1ccc(OC)cc1,1,0,-3,.,-1,.,.
C[C@H](CO)N1C[C@H](C)[C@@H](CN(C)Cc2ccc3c(c2)OCO3)Oc2ccc(NS(=O)(=O)c3cn(C)cn3)cc2C1=O,.,.,.,0,.,.,.
COCCCNC(=O)c1cc2c(-c3cccc(OC)c3)nn(C)c2s1,3,-7,11,.,89*,119*,107*
Cc1cc(C[n+]2ccccc2)c2nsnc2c1,-4,-2,11,0,31*,97*,72*
CCOC(=O)CNC(=O)c1cc2c(=O)[nH]c3ccc(C)cc3c2s1,-5,.,12,-1,32*,118*,97*
CCn1c2ccccc2c2cc(/C=N/NC(=O)c3cccc(C)c3)ccc21,-2,-4,-2,10,4,.,.
Cc1nn(CCO)c2nc(-c3cccs3)cc(C(F)(F)F)c12,0,-1,24,.,100*,180*,168*
C[C@@H](NC(=O)c1coc(=O)c(Br)c1)c1ccccc1,-2,1,33*,0,81*,72*,52*
C[C@@H]1CCCCO[C@@H](CN(C)S(=O)(=O)c2ccc(F)cc2)[C@@H](C)CN([C@@H](C)CO)C(=O)c2cc(NC(=O)c3ccccc3)ccc2O1,.,.,.,1,.,.,.
COC(CNC(=O)c1cccc(-n2c(=S)[nH]c3cc(Cl)ccc3c2=O)c1)OC,5,0,2,0,68*,+,159*
N#CC(c1nc2ccccc2nc1N1CCCC1)S(=O)(=O)c1ccccc1 (configuration not stated),-3,-2,15,1,106*,+,182*
CCOC(=O)Cn1c(C(F)(F)F)nc2nc(Cl)c(Cl)nc21,.,-4,11,.,55*,102*,62*
CO[C@H]1CN(C)C(=O)c2cc(NC(=O)c3ccccc3F)ccc2OC[C@@H](C)NC[C@@H]1C,.,.,.,0,.,.,.
COc1ccc(NS(=O)(=O)c2ccc(Oc3cccc(C(=O)O)c3)cc2)cc1,7,-1,-5,.,-2,.,.
CC1(C)Oc2ccc3ccc(=O)oc3c2[C@@H](O)[C@H]1O,.,1,17,0,69*,64*,66*
CC(C)NC(=O)N(C)C[C@H]1Oc2ccc(NC(=O)CCN3CCOCC3)cc2C(=O)N([C@@H](C)CO)C[C@H]1C,.,.,.,-1,.,.,.
N#Cc1nc(-c2ccc(F)cc2)oc1NCc1ccccc1,0,1,1,-1,81*,165*,120*
O=C(C[C@@H]1CC[C@H]2[C@@H](COC[C@@H](O)CN2S(=O)(=O)c2ccc(Oc3ccccc3)cc2)O1)Nc1ccccc1,.,.,.,4,.,.,.
Cc1ccc(C(O)c2ncc(-c3ccccc3C)[nH]2)cc1F (configuration not stated),.,-1,6,0,-3,.,.
CCN(CC)C(=O)CN1C(=O)C2(NC(=O)c3ccccc3N2)c2ccccc21 (configuration not stated),5,0,7,-1,13,.,.
O=C(NC1CCCCC1)[C@@H]1[C@@H](CO)[C@@H]2Cn3c(cccc3=O)[C@@H]2N1CCc1ccccc1,.,.,.,5,.,.,.
CCCOc1ccc(S(=O)(=O)N2CCOCC2)cc1[N+](=O)[O-],-2,0,-2,.,34*,72*,63*
CCS(=O)(=O)Nc1ccc2c(c1)C(=O)N(C)C[C@H](OC)[C@@H](C)CN(C(=O)COC)[C@H](C)CO2,.,.,.,4,.,.,.
CCNC(=S)N/N=C1\C(=O)c2cccc3cccc1c23,2,-1,21,-1,-2,.,.
